# An excerpt weighted towards active compounds, which were near 1.8% of everything screened.
# Imprint erasure = qHTS Assay for Compounds that Induce Erasure of Genomic Imprints | Potency, µM (doses to about 60.7 µM), for the others: top-dose activity change, positive = activation, actives largely listed as activators | mouse ES Peg3-LacZ reporter, beta-gal luminescence, 40 h | hit rate 0.02% among 110,000 | AID 1948, 2009
#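 Imprint erasure is scored as LacZ activity from the silenced maternal Peg3 allele in feeder-free female ES cells cultured 40 h with LIF. Luminescence is normalized to in-plate negative controls and fitted to the Hill equation.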
# p53ts 39C tox = qHTS Screen for Compounds that Selectively Target Cancer Cells with p53 Mutations: Cytotoxicity of p53ts Cells at the Nonpermissive Temperature; H1299-p53A138V viability at 39C, ATP luminescence, 24 h; Potency, µM (titrated, usually from 46.1 µM), for the others: at the top dose activity change, negative = cell killing, actives largely listed as cytotoxic; hit rate 1.5% among 130,000; AID 902, 2007; further: on the % scale 0 is the no-effect control and ±100 the full control effect; nearly all actives have a fitted effect of over 55% in size
# p53ts 32C tox = qHTS Screen for Compounds that Selectively Target Cancer Cells with p53 Mutations: Cytotoxicity of p53ts Cells at the Permissive Temperature. H1299-p53A138V at 32C, ATP luminescence viability, 24 h. Potency, µM (series often up to 46.1 µM), without a hit: at the highest dose activity change, negative = cytotoxicity, actives largely listed as cytotoxic. hit rate 0.93% among 130,000. AID 924, 2007;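 further: 0% = DMSO and -100% = full killing by reference compound; nearly all actives have a fitted effect of over 55% in size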
#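 H1299-p53 A138V cells (temperature-sensitive p53) exposed 24 h to up to 46 uM compound at 32C, where p53 is wild-type in conformation. Viability read as ATP luminescence and normalised to DMSO and 100 uM tamoxifen. AC50 fitted with the Hill equation.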
# IkB signaling = IkB Signaling. ABC-DLBCL IkBa-CBG/CBR dual luciferase ratio, 4 h; response scale: scaled: untreated 0%, proteasome inhibitor 100%. hit rate 0.04% among 110,000. Potency, µM (doses to about 57.1 µM), inactives show top-dose IkBa stabilization activation; active means well fitted curve in the direction sought with a large enough effect in the signal ratio, not every such curve was filed as active; inconclusive means small, poorly fitted or top-dose-only effect, or a change in a side signal; the % refers to the signal ratio;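 further: the direction sought is a rising ratio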
#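 Curves were fitted separately to fusion (green), unfused (red) and ratio luminescence, then classed by r2, magnitude and activity. Cells: OCI-Ly3, 4 h compound plus doxycycline at 37C; 10 uM MG-132 defined full response.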
# Numbers without * were called inactive; ? = inconclusive; nt = not tested or not shown; [ ] = another dose, or the depositor's remark. Unless noted, the call rests on the fitted dose curve; in most records, active means well fitted curve in the direction sought with a large enough effect; inconclusive means small, poorly fitted or top-dose-only effect, or another doubt; inactive means no such curve, though single readings can be large; an effect the other way counts as inactive or inconclusive. Potency means the concentration at half of the fitted maximal effect.
SMILES,Imprint erasure,p53ts 39C tox,p53ts 32C tox,IkB signaling
Fc1ccccc1Cc1cn2cc(-c3ccc(Cl)cc3)nc2s1,7%[10.9 µM],10µM*,?,?
CN(C)c1ccc(NC(=O)CN2CCC(C(=O)c3ccc(F)cc3)CC2)cc1,-25%,4%,5%,0%
c1cn2c(NC3CCCC3)c(-c3ccc(N4CCOCC4)cc3)nc2cn1,-9%,16µM*,10µM*,0%
CC(C)(C)C(=O)NCCc1nc2ccccc2n1CCCCOc1ccc(Cl)cc1,-7%[10.9 µM],32µM*,6%,?
CSc1cccc(Nc2cc(C(=O)NCCCN(Cc3ccccc3)C(C)C)c3ccccc3n2)c1,-13%[10.9 µM],16µM*,?,-5%
CCCN(CCC)CC(O)Cn1cc(/C=C/C(=O)c2ccc(C)cc2)c2ccccc21 (configuration not stated),11%[10.9 µM],13µM*,?,?
CCOC(=O)COc1ccc(C(=O)c2ccccc2)c(O)c1,-4%,-8%,-2%,0%
COc1ccc(-n2c(CC3C(=O)Nc4ccc(C)cc43)nc3ccccc3c2=O)cc1 (configuration not stated),-7%[10.9 µM],-14%,14%,?
O=S(=O)(c1ccc2c(c1)CCN2)N1CCCCCC1,-5%[10.9 µM],-7%,-6%,1%
Cc1ccc(NC(=O)CCc2c(C)nn(-c3ccc(N4CCCCC4)nn3)c2C)cc1F,-18%[10.9 µM],13µM*,?,?
Cc1oc(-c2nc3ccccc3n2C)cc1C(=O)c1ccccc1,-94%,4µM*,5µM*,?
COC(=O)c1cccc(NC(=O)c2cccc(OC)c2)c1,-86%,?,?,3%
CN1c2cc(Cl)ccc2-c2nc(SCC(=O)Nc3ccc(F)cc3F)ncc2S1(=O)=O,-8%[10.9 µM],10µM*,-12%,4%
COC(=O)c1ccc(NC(=O)CN2C(=O)CCc3cc(S(=O)(=O)N4CCCCC4)ccc32)cc1,1%[10.9 µM],-18%,9%,5%
CCOc1cc(C(=O)CSc2nnc(CNc3ccc(Cl)cc3)o2)ccc1NC(=O)CC,nt,16µM*,16µM*,3%
Cc1ccc2nc(-c3c[nH]c4ccccc34)c(Nc3ccccc3C)n2c1,-9%[10.9 µM],6%,-1%,?
Cc1ccc2nc(-c3cccnc3)c(Nc3ccc(C(C)C)cc3)n2c1,-8%[10.9 µM],-13%,3%,3%
Cc1ccc(N2CCN(C(=O)c3c(C)oc4ncnc(N5CCCCC5)c34)CC2)c(C)c1,15%[10.9 µM],20µM*,15%,?
O=C1/C(=C/Nc2ccc3c(c2)OCO3)CCc2ccccc21,-95%,6.3µM*,4µM*,?
COc1cccc(-c2noc(-c3cc(C(C)C)[nH]n3)n2)c1OC,11%[10.9 µM],-20%,-16%,-2%
Cc1cc(C)cc(NC(=O)CSc2oc(-c3ccccc3)nc2S(=O)(=O)c2ccccc2)c1,-15%[10.9 µM],?,-17%,?
COc1ccc(NC(=O)CCCS(=O)(=O)c2nc(-c3ccccc3OC)cc(C(F)(F)F)n2)c(OC)c1,-19%[10.9 µM],?,?,?
COc1ccc(CC(=O)c2ccccc2C(=O)O)cc1,-10%,10µM*,?,-1%
Cc1csc2nc(COC(=O)c3ccccc3NC(=O)c3cccc(Br)c3)cc(=O)n12,-6%[10.9 µM],-8%,1%,2%
CCOC(=O)c1cnc(-n2nc(C)cc2C)nc1N(C)C,-55%,2µM*,3.2µM*,-4%
SMILES,Imprint erasure,p53ts 39C tox,p53ts 32C tox,IkB signaling
COc1cccc(CNC(=O)CSc2nnc(C)c3c(C)n(-c4ccccc4)nc23)c1OC,12%[10.9 µM],25µM*,-6%,?
CC(C)(C)OC(=O)N1CCC(c2c(C(=O)NCc3ccc(F)cc3)cnn2-c2ccc(F)cc2)CC1,6%[10.9 µM],-1%,26%,?
COc1ccc(-n2nc(C(=O)NCC(=O)N3CCN(c4ccccn4)CC3)c3ccccc3c2=O)cc1,-9%,13µM*,13µM*,0%
O=C(NC1CC1)c1cccc(Nc2ccc(-c3ccc4c(c3)OCCO4)nn2)c1,nt,10µM*,20µM*,?
CCCCNc1nc2ccccc2c2nc(-c3ccccc3)nn12,-6%[10.9 µM],-3%,6%,3%
CCN1CCN(Cc2c(O)ccc3cc(-c4ccc(OC)cc4)c(=O)oc23)CC1,-10%[10.9 µM],-16%,-12%,0%
O=C(Nc1nnc(-c2ccccc2Cl)o1)c1ccco1,-29%,10µM*,13µM*,?
